According to PubChem BioAssay (NCI):
Compounds without any hit were thinned out: in the full panel of roughly 79,000, 15% have a hit. Active and inactive are the calls of the source. No stated cut-off is given here; in the data, active means growth inhibition above about 70%; inactive means the rest.

Assays:
[1] = NCI Yeast Anticancer Drug Screen. Data for the rad50 strain (AID 155);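 further: 0% = growth of vehicle-only cultures of the same strain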; conditions: S. cerevisiae rad50 strain growth inhibition, active compounds read high
How it was run: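 Growth of the mutant yeast was measured after compound exposure and referenced to vehicle-treated cultures.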

[2] = NCI Yeast Anticancer Drug Screen. Data for the mec2-1 strain (AID 157); conditions: S. cerevisiae mec2-1 strain, active compounds read high
How it was run: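 mec2-1 yeast strain, carrying an alteration in DNA damage repair or cell cycle control, was exposed to compounds; growth inhibition was measured relative to vehicle-treated controls.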

[3] = NCI Yeast Anticancer Drug Screen. Data for the sgs1 mgt1 strain (AID 161);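 further: 0% = growth of cultures given vehicle only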; conditions: S. cerevisiae sgs1 mgt1 strain, active compounds read high
How it was run: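 This yeast growth screen uses a strain with defined DNA-repair lesions; compound-treated growth is compared with vehicle-treated growth.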

[4] = NCI Yeast Anticancer Drug Screen. Data for the cln2 rad14 strain (AID 165);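 further: 0% = growth equal to vehicle treated cultures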; conditions: S. cerevisiae cln2 rad14 strain, active compounds read high
How it was run: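 Yeast carrying cln2 and rad14 alterations (cell cycle control and DNA damage repair) were exposed to compounds. Growth inhibition was measured against vehicle-treated controls.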

[5] = NCI Yeast Anticancer Drug Screen. Data for the bub3 strain (AID 167); conditions: S. cerevisiae bub3 mutant strain, active compounds read high
How it was run: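 Whole-cell yeast assay. The mutant strain was incubated with compounds, and growth inhibition was determined by comparison with vehicle-treated cells.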

[6] = NCI Yeast Anticancer Drug Screen. Data for the mlh1 rad18 strain (AID 175); conditions: S. cerevisiae mlh1 rad18 strain growth inhibition, active compounds read high
How it was run: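 Growth inhibition of the yeast strain was measured after compound exposure and expressed relative to vehicle-treated controls. The strain carries defined defects in DNA damage repair.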

[7] = at 5.0 µM (retest, dose inferred, filed as 0.5)
[8] = at 50.0 µM (retest, dose inferred, filed as 5.0)

Measured: growth inhibition

CCn1c2ccccc2c(=O)c2c(OC)ccc(OC)c21
active: [1]; [8] 73% | [1]; at 50.0 µM 77.6% | [3]; [8] 94% | [3]; at 50.0 µM 81.5% | [5]; [8] 75% | [6]; [8] 87% | [6]; at 50.0 µM 89.8%
inactive: [1]; [7] 2% | [2]; [7] 4% | [2]; [8] 51% | [2]; at 50.0 µM -1.7% | [3]; [7] 0% | [4]; [7] -1% | [4]; [8] 24% | [4]; at 50.0 µM 49.4% | [5]; [7] 28% | [5]; at 50.0 µM 52.6% | [6]; [7] -1%

CC(=O)c1ccc(Cl)c(N=Cc2cc(Br)ccc2O)c1
inactive: [1]; [7] 55% | [1]; at 50.0 µM 68.4% | [2]; [7] 35% | [3]; [7] 57% | [3]; at 50.0 µM 67.4% | [4]; [7] 34% | [4]; [8] 56% | [4]; at 50.0 µM 24.4% | [5]; [7] 52% | [6]; [7] 64% | [6]; at 50.0 µM 61.5%
active: [1]; [8] 77% | [2]; [8] 81% | [2]; at 50.0 µM 70.4% | [3]; [8] 95% | [5]; [8] 98% | [5]; at 50.0 µM 78.2% | [6]; [8] 96%

CN(C)C(=S)NC(=S)Nc1ccc2ccccc2c1
active: [1]; [8] 88% | [2]; [8] 89% | [3]; [8] 82% | [4]; [8] 87% | [5]; [8] 92% | [6]; [8] 92% | [6]; at 50.0 µM 73.3%
inactive: [1]; [7] 5% | [1]; at 50.0 µM 62.8% | [2]; [7] 17% | [2]; at 50.0 µM 40.9% | [3]; [7] 34% | [3]; at 50.0 µM 66.2% | [4]; [7] 8% | [4]; at 50.0 µM 46.5% | [5]; [7] 2% | [5]; at 50.0 µM 57.4% | [6]; [7] 12%

O=c1cccccc1O.O=c1cccccc1O.O=c1cccccc1O.[Ru]
active: [1]; at 50.0 µM 87.5% | [2]; [8] 90% | [2]; at 50.0 µM 96.2% | [3]; [8] 81% | [3]; at 50.0 µM 91.5% | [6]; [8] 81% | [6]; at 50.0 µM 95.1%
inactive: [1]; [7] 29% | [1]; [8] 64% | [2]; [7] 32% | [3]; [7] 49% | [4]; [7] 11% | [4]; [8] 36% | [4]; at 50.0 µM 26.4% | [5]; [7] -11% | [5]; [8] -9% | [5]; at 50.0 µM 15.8% | [6]; [7] 55%

CCCCCC(CN(C)C)C(=O)/C=C/c1ccc(Cl)cc1 (configuration not stated)
inactive: [1]; [7] 21% | [2]; [7] -1% | [3]; [7] 6% | [4]; [7] -1% | [5]; [7] 5% | [6]; [7] 33%
active: [1]; [8] 99% | [1]; at 50.0 µM 99.2% | [2]; [8] 100% | [2]; at 50.0 µM 99.3% | [3]; [8] 99% | [3]; at 50.0 µM 99.3% | [4]; [8] 99% | [4]; at 50.0 µM 99.2% | [5]; [8] 98% | [5]; at 50.0 µM 99.3% | [6]; [8] 99% | [6]; at 50.0 µM 99.2%

CCN(CC)CCC(=O)OC1C(C)=CC(C)C(=O)CC(C(C)CC2CCC(O)C(OC)C2)OC(=O)C2CCCCN2C(=O)C(=O)[C@@]2(O)OC(CCC2C)CC(OC)\C(C)=C/C=C/C=C/C(C)CC(C)C(=O)C1OC (some centres not stated)
inactive: [1]; [7] 40% | [2]; [7] 26% | [5]; [7] 53%
active: [1]; [8] 97% | [1]; at 50.0 µM 90.9% | [2]; [8] 98% | [2]; at 50.0 µM 93% | [3]; [7] 96% | [3]; [8] 96% | [3]; at 50.0 µM 93.4% | [4]; [7] 94% | [4]; [8] 95% | [4]; at 50.0 µM 87.7% | [5]; [8] 98% | [5]; at 50.0 µM 92.8% | [6]; [7] 97% | [6]; [8] 97% | [6]; at 50.0 µM 92.2%

NN=C(CC(O)(C(F)(F)Cl)C(F)(F)Cl)CC(O)(C(F)(F)Cl)C(F)(F)Cl
active: [1]; [8] 99% | [1]; at 50.0 µM 98.9% | [2]; [8] 99% | [2]; at 50.0 µM 99.2% | [3]; [8] 99% | [3]; at 50.0 µM 99.1% | [4]; [8] 100% | [4]; at 50.0 µM 99.3% | [5]; [8] 100% | [5]; at 50.0 µM 99% | [6]; [8] 99% | [6]; at 50.0 µM 98.8%
inactive: [1]; [7] 32% | [2]; [7] 32% | [3]; [7] 26% | [4]; [7] 33% | [5]; [7] 6% | [6]; [7] 38%

O=C(CNC(=O)Nc1ccc(NC(=O)NCC(=O)Nc2ccc(C3=NCCN3)cc2)cc1)Nc1ccc(C2=NCCN2)cc1
inactive: [1]; [7] 3% | [1]; [8] -2% | [2]; [7] -16% | [2]; [8] -3% | [3]; [7] 2% | [3]; [8] -3% | [4]; [7] 5% | [4]; [8] 5% | [4]; at 50.0 µM 30.7% | [5]; [7] 0% | [5]; [8] -5% | [6]; [7] 4% | [6]; [8] 20%
active: [1]; at 50.0 µM 98.2% | [2]; at 50.0 µM 88.4% | [3]; at 50.0 µM 98.8% | [5]; at 50.0 µM 96.4% | [6]; at 50.0 µM 95.2%

OC1C2CCC1C1C3C=CC(C3)C21 (configuration not stated)
active: [1]; [8] 91% | [1]; at 50.0 µM 84.8% | [2]; [8] 93% | [3]; [8] 88% | [4]; at 50.0 µM 70.2% | [5]; [8] 85% | [6]; [8] 94% | [6]; at 50.0 µM 83%
inactive: [1]; [7] 1% | [2]; [7] 5% | [2]; at 50.0 µM 62.2% | [3]; [7] 11% | [3]; at 50.0 µM 42.4% | [4]; [7] -3% | [4]; [8] 38% | [5]; [7] 11% | [5]; at 50.0 µM 52.1% | [6]; [7] -1%
